An excerpt weighted towards active compounds, which were near 17% of everything screened.
TDP1 block = blocks human tyrosyl-DNA phosphodiesterase 1. actives 0.28% (n = 350,000). Q9NUW8. recombinant TDP1, AlphaScreen DNA substrate cleavage. Potency, µM (doses to about 130 µM), for inactives: at the highest dose activity change, negative = inhibition, hits mostly inhibitors; also: % is scaled to controls: 0 for no effect and ±100 for the full control effect; nearly all actives have a fitted effect of over 40% in size
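Steps: enzyme plus compound, 15 min RT; add biotin/phosphotyrosine-FITC oligonucleotide (15 nM final), react 5 min; add donor/acceptor beads (10 ug/ml final), 10 min; read AlphaScreen. Tdp1 at 1 nM final.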
TDP1 cell CPT = DT40-hTDP1 cell growth loss with CPT. Potency, µM (doses to about 46.2 µM), for the others: at the top dose activity change, negative = growth inhibition, actives largely listed as inhibitors. chicken DT40 Tdp1-/-;hTDP1 cells + 20 nM CPT, ATP luminescence, 48 h. AID 686979. actives 12% (n = 420,000); also: % is scaled to controls: 0 for no effect and ±100 for the full control effect; nearly all actives have a fitted effect of over 55% in size
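Cell growth measured by CellTiter-Glo luminescence after a minimum 48 h, 37 C compound exposure with 20 nM CPT in Tdp1-knockout DT40 cells stably expressing hTDP1, seeded 400/well; qHTS titration format.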
DT40 TDP1 no CPT = qHTS for Inhibitors of human tyrosyl-DNA phosphodiesterase 1 (TDP1): qHTS in cells in absence of CPT. actives 15% (n = 420,000). DT40 Tdp1-/- hTDP1 cells, no CPT, ATP luminescence, 48 h. AID 686978, 2013. Potency, µM (top dose mostly 46.2 µM), for the others: top-dose activity change, negative = growth inhibition, usual class: inhibitors; also: % is scaled to controls: 0 for no effect and ±100 for the full control effect; nearly all actives have a fitted effect of over 55% in size
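Stably hTDP1-transfected Tdp1-null chicken DT40 cells were treated with library compounds minus camptothecin and grown for at least 48 hr at 37 °C, after which cellular ATP was quantified by luminescence.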
ClpP mod = qHTS Assay for Activators of ClpP; purified B. subtilis ClpP, FRET peptide cleavage, 20 min; actives 1.9% (n = 340,000); Potency, µM (doses to about 57.5 µM), for the others: at the top dose activity change, negative = active; AID 651965, 2013; ATP-dependent Clp protease proteolytic subunit (Bacillus subtilis (strain 168)), P80244; active = well fitted falling curve with a large enough effect; inconclusive = small, poorly fitted or top-dose-only effect; inactive = no such curve, though single readings can be large or run the other way; also: the source files actives as falling curves though it sought activators and does not explain the sign; nearly all actives have a fitted effect of over 65% in size
Target sequence (P80244 whole entry, looked up): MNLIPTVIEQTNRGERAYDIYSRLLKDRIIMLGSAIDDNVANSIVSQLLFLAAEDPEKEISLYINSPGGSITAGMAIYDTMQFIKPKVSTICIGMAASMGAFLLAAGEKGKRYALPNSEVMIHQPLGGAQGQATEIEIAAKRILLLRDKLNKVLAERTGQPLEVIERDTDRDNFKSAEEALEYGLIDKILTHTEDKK
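ClpP 10 microg/mL final, pH 8 Tris/KCl buffer with BSA, glycerol, Tween-20; compound pinned in; FRET-FV substrate; RT 20 min; Ex320/Em430; ΔFRET vs ADEP 5.8 microM, DMSO, no enzyme.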
* hit, by the source's call; ? = inconclusive; / = not tested or not shown; [ ] = dose if it differs, or a comment. Unless noted, calls follow the shape of the dose curve; as a rule, active = well fitted curve in the direction sought with a large enough effect; inconclusive = small, poorly fitted or top-dose-only effect, or another doubt; inactive = no such curve, though single readings can be large; an effect the other way counts as inactive or inconclusive. Potency is read from the fitted curve at half-maximal effect.

SMILES	TDP1 block	TDP1 cell CPT	DT40 TDP1 no CPT	ClpP mod
CN(C)CCCNC(=S)N1CCC(C(=O)c2ccc(Cl)cc2)CC1	/	23µM*	16µM*	-2%
O=C(Nc1ccccc1F)c1ccc([N+](=O)[O-])s1	11%	21µM*	21µM*	-7%
COc1cccc(/C=N/NC(=O)CNC(=O)C(c2ccccc2)c2ccccc2)c1O	-2%[0.0935 µM]	7.3µM*	5.8µM*	/
CCc1ccc(NCc2cc3cc(OC)c(OC)cc3n(CC(=O)Nc3ccc(F)cc3)c2=O)cc1	8%	/	/	4%
O=[N+]([O-])c1nn(-c2ccc3c(c2)OCCO3)n(O)c1=Nc1ccc(Cl)cc1	10%	23µM*	16µM*	0%
CC(C)CNC(=O)c1oc2ccccc2c1COc1ccccc1	-3%	-25%	?	/
c1cncc(-c2nc(-c3ccco3)cs2)c1	-14%	?	?	-10%
Cc1ccc(S(=O)(=O)N(Cc2ccccc2)C(C)C)cc1	/	18µM*	18µM*	-1%
Cn1ccc2cc3c(cc21)CCN3C(=O)Nc1cccnc1	15%	7%	?	-14%
Cc1cccc(C(=O)NNC(=O)c2ccc(Cl)cc2)c1O	4%	?	21µM*	0%
CCN(c1cc(C)cc(C)c1)S(=O)(=O)c1nnc(NC(=O)c2ccccc2C)s1	3%	?	?	-6%
CCN(CCCNC(=O)CN1N=C(c2ccc(C)cc2)CCC1=O)c1ccccc1	8%	?	23µM*	0%
Cc1[nH]c2ccccc2c1/C=C/c1ccc2ccccc2n1	/	?	-111%	-8%
COc1ccc(N2C(=O)c3cccc4cccc(c34)C2=O)cc1	2%	-4%	7%	0%
CC[C@H]1OC(=O)[C@H](C)[C@@H](O[C@H]2C[C@@](C)(OC)[C@@H](O)[C@H](C)O2)C(C)[C@@H](O[C@@H]2O[C@H](C)C[C@H](N(C)C)[C@@H]2O)[C@](C)(OC)C[C@@H](C)C(=O)[C@H](C)[C@@H](O)[C@]1(C)O (stereo not given in full)	10%[56.1 µM]	/	/	/
COc1cccc(N2[C@@H](CC(C)=O)c3cc(C(F)(F)F)ccc3S2(=O)=O)c1	/	?	?	-2%
O=C(c1ccccc1)c1cccc(C(=O)c2ccccc2)c1	?	0%	-29%	0%
Clc1ccccc1CNc1nc2ccccc2c2nc(-c3ccccc3)nn12	1%	-10%	-8%	-4%
C(=C/c1nccc2c1[nH]c1ccccc12)/c1ccc2c(c1)OCO2	2%	5.6µM*	11µM*	4%
O=C(NCc1ccc(Cl)cc1)c1cc2cccc3c2n1CCS3	-8%	?	16µM*	22µM*
CCCOc1ccc(F)cc1-c1cc(C(=O)Nc2ccc(OC)cc2C)[nH]n1	/	?	?	-10%
CC1=C(C(=O)O)N2C(=O)C(NC(=O)C(N)C3=CCC=CC3)C2SC1 (stereo not given)	-4%[56.1 µM]	?	0%	/
CSCCC1NC2(C(=O)Nc3c(C)cc(Cl)cc32)[C@@H]2C(=O)N(C3CCCC3)C(=O)[C@H]12 (stereo not given in full)	2%	?	21µM*	-1%
OCC1OC(n2cnc3c(SCc4ccccc4)nc(F)nc32)C(O)C1O (stereo not given)	/	-26%	-13%	1%
CN(c1ccccc1)S(=O)(=O)c1cccc(NC(=O)CCNC(=O)c2ccccc2)c1	0%	18µM*	16µM*	-1%
SMILES	TDP1 block	TDP1 cell CPT	DT40 TDP1 no CPT	ClpP mod
CCN1CCN(c2cc(C)c3cc(NC(=S)N4CCN(c5ccccc5)CC4)ccc3n2)CC1	3%	7.3µM*	10µM*	/
CCOc1ccccc1C(=O)Nc1cc2c(cc1N1CCOCC1)n(C)c(=O)n2C	5%	15µM*	16µM*	-29%
O=c1cc(CO)oc(CN2CCN(c3cccc(C(F)(F)F)c3)CC2)c1O	9%	?	?	-3%
O=C(COC(=O)Cc1ccccc1F)Nc1cccc(S(=O)(=O)NC2=NCCCCC2)c1	-1%	-24%	-1%	-1%
CC(Oc1cc(Cl)ccc1Cl)C(=O)N/N=C\c1ccnn1C (stereo not given)	3%	-29%	?	1%
CC(C)OCCCNC(=O)C1CCN(S(=O)(=O)c2ccc3nc4c(c(C(=O)O)c3c2)CCCCC4)CC1	4%	15%	11%	-3%
C=CCNC(=S)N/N=C(\C)c1cc(OC)c(OC)c(OC)c1	3%	4.1µM*	2.9µM*	-2%
CC(NCc1cccc(S(=O)(=O)N(C)C)c1)c1ccc(F)cc1 (stereo not given)	0%	-6%	3%	1%
CCC1=[N+](CC(=O)c2ccc(C)cc2)CCn2cccc21	8%	4.1µM*	5.2µM*	/
CCn1c([N+](=O)[O-])nc2c1c(=O)[nH]c(=O)n2C	4%	2.3µM*	1.8µM*	0%
COc1cccc(CNC(=O)C2CCCN(c3nn4cc(-c5ccc(C)cc5)nc4s3)C2)c1 (stereo not given)	-1%	21µM*	15µM*	-4%
CCN1CCN(S(=O)(=O)c2ccc(Cl)c(C(=O)Nc3ccccc3N3CCCC3)c2)CC1	/	?	?	-2%
O=C(Nc1nnc(S(=O)(=O)N2CCCCC2)s1)c1cccc(Br)c1	/	23µM*	15µM*	-2%
O=C(NCCc1csc(-c2ccc(C(F)(F)F)cc2)n1)C(=O)Nc1cc(F)ccc1F	3%	-1%	-12%	0%
COc1ccc(S(=O)(=O)N2CCCCC2)cc1NC(=O)c1cccc(S(=O)(=O)N2CC(C)OC(C)C2)c1 (stereo not given)	/	-14%	?	-5%
O=C(NNC(=O)c1cc(OCC(F)(F)F)ccc1OCC(F)(F)F)c1ccc(Cl)c(Cl)c1	2%	23µM*	?	-1%
C=CCc1cccc(/C=N/NC(=O)CNc2cccc3ccccc23)c1O	3%	4.6µM*	5.8µM*	5%
COc1ccc(OCC(O)Cn2c(N3CCCCC3)nc3c2c(=O)[nH]c(=O)n3C)cc1 (stereo not given)	5%	-26%	?	-1%
CC(=O)/C(N=Nc1ccc(C(=O)O)cc1[N+](=O)[O-])=C(\C)O	/	-1%	11%	1%
COc1cc(/C=N/Nc2ccc(Cl)c(C(=O)O)c2)ccc1OCC(=O)N1C(C)CCCC1C (stereo not given)	2%	14%	-11%	1%

From PubChem BioAssay
